Data reported in PubChem BioAssay.
Active and inactive are the calls of the source. Unless noted, how the calls were made is not given here.

Experiments:
[1] = HepG2 liver cancer cell viability effects, profiling panel, resazurin fluorescence, 24 h, PK04 Diversity Set (AID 1172); details: higher = more signal
[2] = basal S. cerevisiae growth modulation, no modifier, primary screen, OD600, strain BY4716, 24 h, basal condition (AID 1173); details: OD600, 24 h, higher = more signal, called active from +8 up or from −8 down
[3] = MM1S myeloma cell viability, profiling panel, resazurin fluorescence, basal, 24 h, PK04 Diversity Set (AID 1174); details: higher = more signal, called active from +8 up or from −8 down;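 further: MM1S multiple myeloma cell line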
[4] = target: Dihydroorotate dehydrogenase (quinone), mitochondrial (Plasmodium falciparum (isolate 3D7)) (UniProt Q08210); assay: PfDHODH enzyme inhibitors, primary screen, biochemical, C-terminal His tag, absorbance 600 nm (AID 1175); details: DCIP absorbance 600 nm, higher = more signal, called active from +8 up or from −8 down;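 further: recombinant parasite enzyme with a five histidine tag at its C terminus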
Chain of Dihydroorotate dehydrogenase (quinone), mitochondrial (Plasmodium falciparum (isolate 3D7)) (Q08210 whole entry, looked up): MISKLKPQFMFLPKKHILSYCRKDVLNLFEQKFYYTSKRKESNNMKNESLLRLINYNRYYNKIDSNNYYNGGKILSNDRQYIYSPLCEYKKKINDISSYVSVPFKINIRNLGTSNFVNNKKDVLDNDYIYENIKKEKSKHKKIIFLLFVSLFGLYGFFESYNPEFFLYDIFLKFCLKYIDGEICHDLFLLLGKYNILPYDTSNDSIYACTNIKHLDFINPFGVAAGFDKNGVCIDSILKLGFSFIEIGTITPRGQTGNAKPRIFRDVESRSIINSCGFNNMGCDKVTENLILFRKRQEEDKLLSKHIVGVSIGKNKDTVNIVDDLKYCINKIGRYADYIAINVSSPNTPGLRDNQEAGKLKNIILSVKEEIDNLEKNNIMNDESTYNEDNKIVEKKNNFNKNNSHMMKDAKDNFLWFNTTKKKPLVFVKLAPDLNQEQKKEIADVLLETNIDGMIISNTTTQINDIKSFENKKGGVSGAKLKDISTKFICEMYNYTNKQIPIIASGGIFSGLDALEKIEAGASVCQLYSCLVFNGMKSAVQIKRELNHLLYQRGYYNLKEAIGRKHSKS

[5] = P. aeruginosa biofilm formation inhibitors, primary screen, strain PAO1, LB-PBS medium, absorbance 600 nm (AID 1176); details: P. aeruginosa PAO1 growth/biofilm, A600, 12 h; higher = more signal
[6] = S. cerevisiae RM11-1a growth modifiers, primary screen, strain RM11-1a, OD600, basal, 24 h (AID 1177); details: OD600, 24 h, higher = more signal, called active from +8 up or from −8 down;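 further: cultures grown under basal conditions with no added stressor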
[7] = E. coli acrAB mutant growth effects, primary screen, E. coli filamentation inducers, strain DRC39, OD650, 24 h (AID 1178); details: higher = more signal, called active from +8 up or from −8 down;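 further: growth measured as culture turbidity by optical density at 650 nm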
[8] = E. coli acrAB mutant growth effects, primary screen, E. coli filamentation inducers, strain DRC39, OD650, 48 h (AID 1179);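 further: screen aims at cell division blockers that make cells filament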; details: E. coli DRC39 delta-acrAB growth, higher = more signal, called active from +8 up or from −8 down
[9] = RPMI8226 myeloma cell viability, profiling panel, resazurin fluorescence, basal, 24 h, PK04 Diversity Set (AID 1180); details: higher = more signal;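 further: RPMI8826 multiple myeloma cell line at 5000 cells per well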
[10] = target: E3 ubiquitin-protein ligase XIAP (Homo sapiens) (UniProt P98170); assay: XIAP binders, primary screen, biophysical, small-molecule microarray, fluorescence 635 nm (AID 1181); details: small-molecule microarray binding, higher = more signal;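 further: score merges 667 nm emission and signal to noise over triplicate slides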
Chain of E3 ubiquitin-protein ligase XIAP (Homo sapiens) (P98170 whole entry, looked up): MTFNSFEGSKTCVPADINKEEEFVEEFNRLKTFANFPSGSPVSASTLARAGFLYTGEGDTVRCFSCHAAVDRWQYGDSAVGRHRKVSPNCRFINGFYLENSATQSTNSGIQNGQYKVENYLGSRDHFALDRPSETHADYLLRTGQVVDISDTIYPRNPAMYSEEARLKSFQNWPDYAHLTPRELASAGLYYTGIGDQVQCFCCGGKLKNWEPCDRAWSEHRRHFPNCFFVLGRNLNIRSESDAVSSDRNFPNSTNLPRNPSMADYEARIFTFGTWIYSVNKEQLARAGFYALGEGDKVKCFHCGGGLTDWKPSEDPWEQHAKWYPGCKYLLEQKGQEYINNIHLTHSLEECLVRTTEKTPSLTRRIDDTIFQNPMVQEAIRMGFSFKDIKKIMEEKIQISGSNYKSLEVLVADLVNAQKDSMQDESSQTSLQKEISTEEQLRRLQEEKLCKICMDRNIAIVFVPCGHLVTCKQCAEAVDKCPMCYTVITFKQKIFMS

[11] = tested on: XIP peptide (Xip251-270) binding; assay: small-molecule binders of XIP peptide, primary screen, biochemical, small-molecule microarray, fluorescence 635/667 nm, 0.1 µg/mL protein (AID 1182); details: fluorescent protein binding, 635 nm, higher = more signal, called active from +8 up or from −8 down
XIP peptide (Xip251-270) = assay: small-molecule binders of XIP peptide, primary screen, biochemical, small-molecule microarray, fluorescence 635/667 nm, 0.5 µg/mL protein (AID 1183); details: small-molecule microarray binding, fluorescence 635 nm; higher = more signal
[12] = Plasmodium falciparum growth inhibition, primary screen, strain 3D7, DAPI fluorescence, 100 nL (AID 1184);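 further: parasites grown inside human red blood cells in medium with human serum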; details: P. falciparum 3D7 growth, 3 d, higher = more signal
[13] = target: Homeobox protein Hox-A13 (Mus musculus) (UniProt Q62424); assay: inhibitors of HoxA13-DNA binding, primary screen, biochemical, fluorescence polarization, labeled oligonucleotide (AID 1185); details: 15 min, higher = more signal, called active from +8 up or from −8 down
Chain of Homeobox protein Hox-A13 (Mus musculus) (Q62424 whole entry, looked up): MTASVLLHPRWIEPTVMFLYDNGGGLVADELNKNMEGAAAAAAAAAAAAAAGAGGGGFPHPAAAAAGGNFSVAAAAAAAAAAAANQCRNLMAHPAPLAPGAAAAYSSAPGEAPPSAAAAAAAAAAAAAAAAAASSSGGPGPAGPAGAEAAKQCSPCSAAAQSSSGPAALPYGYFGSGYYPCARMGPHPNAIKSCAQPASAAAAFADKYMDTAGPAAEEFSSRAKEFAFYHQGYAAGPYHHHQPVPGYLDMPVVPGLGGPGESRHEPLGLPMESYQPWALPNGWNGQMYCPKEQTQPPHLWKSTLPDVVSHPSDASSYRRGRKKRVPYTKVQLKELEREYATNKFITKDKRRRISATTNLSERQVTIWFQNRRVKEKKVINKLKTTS

[14] = inhibitors of hydroxyurea-induced Chk1 phosphorylation, primary screen, imaging, HeLa, phospho-Chk1 antibody, percent positive cells (AID 1186); details: hydroxyurea-induced phospho-Chk1 immunofluorescence imaging, higher = more signal
[15] = inhibitors of hydroxyurea-induced Chk1 phosphorylation, primary screen, imaging, HeLa, phospho-Chk1 nuclear intensity (AID 1187); details: hydroxyurea-induced phospho-Chk1 immunofluorescence imaging, higher = more signal

Structure (SMILES) | z-score [1] | z-score [2] | z-score [3] | composite z-score [4] | z-score [5] | z-score [6] | z-score [7] | z-score [8] | z-score [9] | composite z-score [10] | composite z-score [11] | composite z-score (XIP peptide (Xip251-270)) | z-score [12] | z-score [13] | z-score [14] | z-score [15]
Cc1ccc(S[C@]2(C(=O)NCc3ccccc3)CC(=O)N(Cc3ccccc3C(F)(F)F)[C@@H]2c2ccc(CO)cc2)cc1 | -0.704 | -0.359 (inactive) | 0.103 (inactive) | -1.27 (inactive) | 0.416 (inactive) | -1.38 (inactive) | 0.57 (inactive) | 1.46 (inactive) | -0.307 | 0.109 | 0.903 (inactive) | 0.599 | 0.78 | 0.0133 (inactive) | -0.51 (inactive) | -0.393 (inactive)
CC1CC/C=C\[C@H]2OC34C=CCN(C(C)(C)C)C(=O)[C@H]3N(CCCO)C(=O)[C@@H]4C2C(=O)O1 (stereo partly drawn) | -0.216 | 1 (inactive) | -0.32 (inactive) | -0.555 (inactive) | 0.261 (inactive) | 0.0605 (inactive) | -0.282 (inactive) | -0.52 (inactive) | 0.276 | -0.02 | 0.453 (inactive) | 0.774 | 0.428 | -3.59 (inactive) | 0.0854 (inactive) | -0.248 (inactive)
CCOC(=O)C1=CC[C@@H](c2ccc(OC)cc2)N(S(=O)(=O)c2ccc(C)cc2)[C@H]1CC | 0.0292 | -1.82 (inactive) | -0.289 (inactive) | -1.04 (inactive) | 0.505 (inactive) | -0.0802 (inactive) | 0.608 (inactive) | 1.87 (inactive) | -0.793 | -0.321 | 0.441 (inactive) | 0.463 | -2.03 | -0.507 (inactive) | -0.819 (inactive) | -0.599 (inactive)
CC(C)C[C@@H]1NC(=O)[C@@]23C(=O)N[C@@H](Cc4ccccc4)C2[C@H](C)[C@@]2(C)O[C@H]2C3/C=C/C/C=C\CNC(=O)CNC1=O (stereo partly drawn) | -0.62 | -1.68 (inactive) | 0.308 (inactive) | -0.658 (inactive) | 0.437 (inactive) | -0.773 (inactive) | -0.229 (inactive) | -0.911 (inactive) | -0.139 | -0.105 | 0.533 (inactive) | 0.58 | -0.59 | -5.87 (inactive) | 0.312 (inactive) | -0.0422 (inactive)
CC(C)NC(=O)[C@@H]1c2ccccc2C(=O)N(Cc2ccc(OC(F)(F)F)cc2)[C@H]1c1ccc(CO)cc1 | -1.14 | 0.924 (inactive) | 0.155 (inactive) | -4.48 (inactive) | 0.627 (inactive) | 0.91 (inactive) | -0.386 (inactive) | -0.664 (inactive) | 0.808 | -0.16 | -0.514 (inactive) | 0.72 | -1.58 | -3.72 (inactive) | 0.244 (inactive) | 0.137 (inactive)
CCCC=C(CCC)[C@@H](NC(=O)OCC(C)C)c1ccc(C(=O)OC)cc1 | 1.78 | 0.463 (inactive) | 0.287 (inactive) | -0.456 (inactive) | 0.523 (inactive) | -0.578 (inactive) | 0.386 (inactive) | -0.0328 (inactive) | 0.754 | 0.0651 | 0.402 (inactive) | 0.279 | -0.102 | -1.31 (inactive) | -0.468 (inactive) | -0.598 (inactive)
O=C(NCCN1CCOCC1)[C@@H]1c2ccccc2C(=O)N(Cc2ccc(OC(F)(F)F)cc2)[C@H]1c1ccc(CO)cc1 | -0.129 | -0.559 (inactive) | 0.0245 (inactive) | -0.0449 (inactive) | 0.925 (inactive) | -0.449 (inactive) | 0.248 (inactive) | -0.322 (inactive) | 0.546 | 0.0151 | 0.441 (inactive) | -0.103 | -1.05 | -4.13 (inactive) | 0.0777 (inactive) | -0.117 (inactive)
C[N+](C)(C)CCCC[C@@H]1NC(=O)[C@H]2C[C@@H](C(=O)NCCCCCNC(=O)CS)[C@@H](c3cccc(OCCO)c3)N2C1=O | -0.226 | -0.307 (inactive) | 0.703 (inactive) | -0.867 (inactive) | 0.298 (inactive) | -1.13 (inactive) | -0.133 (inactive) | -0.779 (inactive) | 0.401 | -0.102 | 0.649 (inactive) | -0.203 | -0.222 | -2.8 (inactive) | 0.0911 (inactive) | 0.164 (inactive)
COC(=O)C(CC#Cc1ccc2c(c1)[C@]1(C(=O)N2)[C@H](C(=O)N2CCc3cc(OC)c(OC)cc3C2)[C@H]2C(=O)O[C@H](c3ccccc3)[C@H](c3ccccc3)N2[C@@H]1c1ccccc1OCCO)C(=O)OC | -0.553 | 1.79 (inactive) | -1.03 (inactive) | -7.03 (inactive) | 3.81 (inactive) | 2.83 (inactive) | 0.154 (inactive) | 0.618 (inactive) | -0.705 | -0.11 | 0.254 (inactive) | 0.796 | -2.23 | 2.81 (inactive) | -0.0915 (inactive) | 0.0536 (inactive)
COC(=O)c1cccc([C@H]2OC(=CC(=O)OC(C)C)C[C@@H](c3cccc(C(=O)OC)c3)O2)c1 | -0.674 | -2.43 (inactive) | -0.799 (inactive) | -0.351 (inactive) | 0.188 (inactive) | -0.258 (inactive) | -0.435 (inactive) | -0.0196 (inactive) | 0.0732 | 0.378 | 0.308 (inactive) | 0.713 | -0.832 | -4.13 (inactive) | -0.504 (inactive) | -1.39 (inactive)
CCOC(=O)C[C@H]1[C@H](OC(=O)Cc2ccc3c(c2)OCO3)[C@@H](NC(=O)c2ccc3ccccc3n2)c2cc(OCCCO)ccc2N1C(=O)Cc1ccc(OC)cc1 | 1.14 | -1.17 (inactive) | -0.175 (inactive) | -1.55 (inactive) | 0.477 (inactive) | -0.925 (inactive) | 1.12 (inactive) | 1.6 (inactive) | 0.29 | -0.232 | 0.322 (inactive) | 0.401 | -2.57 | -1.86 (inactive) | -0.192 (inactive) | 0.225 (inactive)
C=C(COC)C(=O)CC[C@H](OC(=O)c1cccnc1)c1ccc(OCCO)cc1 | -0.974 | -3.4 (inactive) | -0.443 (inactive) | -2.45 (inactive) | -0.0342 (inactive) | 1.29 (inactive) | -0.768 (inactive) | -0.8 (inactive) | -0.776 | -0.0013 | 1.08 (inactive) | 0.447 | -0.711 | -5.58 (inactive) | 0.35 (inactive) | 0.343 (inactive)
C=CC[C@]1(C(=O)NCC(O)CO)COC(c2ccc(OCCCO)cc2)=N1 (stereo partly drawn) | -0.25 | 0.369 (inactive) | -0.772 (inactive) | 0.233 (inactive) | 2.29 (inactive) | 1.33 (inactive) | -0.34 (inactive) | -0.471 (inactive) | -0.412 | -0.266 | -0.933 (inactive) | -1.45 | 0.343 | -4.55 (inactive) | 0.0293 (inactive) | -0.553 (inactive)
CC(C)(C)N1CC=CC23O[C@@H]4/C=C\CCCOC(=O)C4[C@H]2C(=O)N(CCCO)[C@@H]3C1=O (stereo partly drawn) | 0.0873 | 0.111 (inactive) | 0.0928 (inactive) | -2.08 (inactive) | -0.236 (inactive) | -1.06 (inactive) | 0.0362 (inactive) | -0.205 (inactive) | -0.0182 | -0.0626 | -0.12 (inactive) | -0.774 | 0.426 | -5.57 (inactive) | -0.0351 (inactive) | 0.0939 (inactive)
C=CCNC(=O)[C@H]1[C@@H]2C(=O)O[C@@H](c3ccccc3)[C@@H](c3ccccc3)N2[C@@H](c2ccc(OCCO)cc2)[C@]12C(=O)Nc1ccc(C#CC3(O)CCCCCC3)cc12 | -0.311 | 0.868 (inactive) | -0.823 (inactive) | -0.0685 (inactive) | 0.898 (inactive) | 2.62 (inactive) | 0.352 (inactive) | 0.988 (inactive) | -0.987 | -0.224 | 0.38 (inactive) | 0.821 | -2.09 | -1.83 (inactive) | 0.541 (inactive) | 1.15 (inactive)
C=C(COC)C(=O)CC[C@@H](OC(=O)c1ccccc1-c1ccccc1C(=O)O)c1ccc(OCCO)cc1 | -0.425 | -0.528 (inactive) | -0.105 (inactive) | -1.09 (inactive) | 0.449 (inactive) | -0.426 (inactive) | -0.699 (inactive) | -0.708 (inactive) | -0.492 | 0.165 | 0.264 (inactive) | 0.666 | -0.61 | -5.88 (inactive) | -0.0419 (inactive) | 0.0533 (inactive)
O=C1C2C=CC(C(O)C3CCCCC3)N(n3cnnc3)C2C(=O)N1Cc1ccccc1 (stereo not drawn) | -0.308 | 0.161 (inactive) | -0.196 (inactive) | -0.016 (inactive) | 0.561 (inactive) | -0.618 (inactive) | 0.386 (inactive) | 1.01 (inactive) | -0.513 | -0.0535 | 0.534 (inactive) | -0.0061 | -0.902 | -1.8 (inactive) | 0.359 (inactive) | -0.394 (inactive)
CC1CC/C=C\[C@H]2OC34C=CCN(c5ccc(Cl)cc5)C(=O)[C@H]3N(CCCCCCO)C(=O)[C@]4(C)C2C(=O)O1 (stereo partly drawn) | 0.25 | -0.257 (inactive) | 0.722 (inactive) | -1.1 (inactive) | -0.801 (inactive) | 0.268 (inactive) | 0.251 (inactive) | 0.732 (inactive) | 0.485 | 1.65 | 0.675 (inactive) | 0.265 | 0.955 | -5.35 (inactive) | -0.517 (inactive) | -0.187 (inactive)
